A number with no mark means an inactive call. Inconclusive results are not listed. Entries that show only a call come without a potency. Activity calls are given as the source filed them. Unless noted, calls come from the whole dose curve; as a rule, active = well fitted curve in the direction sought with a large enough effect in the repeat runs; inconclusive = weak or mixed curves; inactive = no such curve, though single readings can be large; an effect the other way counts as inactive or inconclusive.
What was measured:
[1] = qHTS assay to identify small molecule antagonists of the estrogen receptor alpha (ER-alpha) signaling pathway using the BG1 cell line in the presence of 0.1 nM 17-beta-estradiol - cell viability counter screen (AID 1259241); note: nearly all actives have a fitted effect of over 40% in size
Method in brief: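 Viability in VM7Luc4E2 cells after 22 hr compound exposure under 0.1 nM 17beta-estradiol stimulation, by CellTiter-Fluor.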

[2] = qHTS assay to identify small molecule antagonists of the androgen receptor (AR) signaling pathway using the MDA cell line in the presence of 0.5 nM R1881 - cell viability counter screen (AID 1259242); note: nearly all actives have a fitted effect of over 45% in size
Method in brief: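 MDA-kb2 cells (MMTV-luciferase, AR/GR responsive) were treated with compounds plus 0.5 nM R1881 (final) for 16 hr at 37C, 0% CO2. Viability was then read in the same wells as live-cell protease fluorescence (CellTiter-Fluor, 30 min).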

[3] = qHTS assay to identify small molecule HDAC inhibitors (AID 1259364); note: top concentration of the series differs between compounds; nearly all actives have a fitted effect of over 45% in size
Method in brief: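 Wild-type HCT-116 cells, plated overnight at 37 C, exposed to compounds 2 hr at 37 C; luminogenic HDAC-Glo substrate then added 30 min at room temperature. Luminescence reports relative endogenous class I/II HDAC activity.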

[4] = qHTS assay to identify small molecule HDAC inhibitors - cell viability counter screen (AID 1259365); note: series mostly up to about 92 µM; nearly all actives have a fitted effect of over 50% in size
Method in brief: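 Cytotoxicity was gauged in wild-type HCT-116 cells after a brief 2hr treatment with DMSO-dissolved compounds at 37C and 5% CO2, using CellTiter-Glo luminescence developed for 30min at room temperature.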

[5] = qHTS assay to identify small molecule agonists of the sonic hedgehog signaling (Shh) pathway - cell viability counter screen (AID 1259366); note: nearly all actives have a fitted effect of over 50% in size; note: potency is the fitted concentration of half-maximal effect
Method in brief: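 Stable Gli1-Luc NIH/3T3 clone, 2,000 cells/well. Compound exposure 24hr at 37C. Read-out: CellTiter-Fluor fluorescence.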

[6] = qHTS assay to identify small molecule antagonists of the sonic hedgehog signaling (Shh) pathway - cell viability counter screen (AID 1259367); note: nearly all actives have a fitted effect of over 55% in size
Method in brief: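 NIH/3T3-derived Gli1-Luc reporter cells (2,000 per well) rested 4 hr at 37 C, then received DMSO compounds plus conditioned medium. After 23 hr of treatment, CellTiter-Fluor was added for 1 hr at 37C and fluorescence read.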

[7] = qHTS assay to identify small molecule agonists of the sonic hedgehog signaling (Shh) pathway (AID 1259368; calls by dose curve;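 note: NIH/3T3-derived 3T3Gli1-Luc cells carrying a stable Gli1-driven firefly luciferase reporter; series mostly up to about 92 µM; nearly all actives have a fitted effect of over 15% in size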)
Method in brief: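 NIH/3T3-derived 3T3Gli1-Luc cells with stably integrated Gli1-driven firefly luciferase, 2,000 cells/well, compounds added after 4 hr. Incubated 24 hr at 37C, 5% CO2; luminescence read after 30 min with luciferase reagent at room temperature.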

[8] = qHTS assay to identify small molecule agonists of the androgen receptor (AR) signaling pathway in the presence of an antagonist - cell viability counter screen (AID 1259379);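 note: MDA-kb2 human breast cancer cells carrying an MMTV luciferase reporter; series mostly up to about 92 µM; nearly all actives have a fitted effect of over 25% in size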
Method in brief: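 MDA-kb2 cells (MMTV-luciferase, AR/GR), 3,000/well, 5 h attachment, then 3.0 µM nilutamide (final) and compounds at 15 concentrations. Viability by CellTiter-Fluor fluorescence after 16 h at 37 °C, 0% CO2, in the reporter wells.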

[9] = qHTS assay to identify small molecule antagonists of the estrogen receptor beta (ER-beta) signaling pathway - cell viability counter screen (AID 1259382); note: series mostly up to about 92 µM; nearly all actives have a fitted effect of over 55% in size
Method in brief: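 ER-beta-UAS-bla HEK293T cells in 2% charcoal-stripped FBS medium, treated with compound plus 1 nM 17-beta-estradiol for 16 h at 37C. Viability read by CellTiter-Glo luminescence after 30 min at room temperature in the same wells.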

[10] = qHTS assay to identify small molecule agonists or antagonists of the thyroid stimulating hormone receptor (TSHR) signaling pathway - wild type cell line counter screen (AID 1259384; calls by dose curve)
Method in brief: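 Wild-type HEK293 cells were plated 18 h at 37 C/5% CO2, pin-dosed with compound plus Ro20-1724 medium, held 30 min at room temperature, then given cAMP-d2 and anti-cAMP-cryptate; fluorescence was read after 1 h. Fifteen concentrations, triplicate.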

[11] = biological target: Thyrotropin receptor (Homo sapiens) (UniProt P16473); assay: qHTS assay to identify small molecule antagonists of the thyroid stimulating hormone receptor (TSHR) signaling pathway (AID 1259385; calls by dose curve; note: nearly all actives have a fitted effect of over 20% in size)
Thyrotropin receptor (Homo sapiens), sequence (P16473 whole entry, looked up): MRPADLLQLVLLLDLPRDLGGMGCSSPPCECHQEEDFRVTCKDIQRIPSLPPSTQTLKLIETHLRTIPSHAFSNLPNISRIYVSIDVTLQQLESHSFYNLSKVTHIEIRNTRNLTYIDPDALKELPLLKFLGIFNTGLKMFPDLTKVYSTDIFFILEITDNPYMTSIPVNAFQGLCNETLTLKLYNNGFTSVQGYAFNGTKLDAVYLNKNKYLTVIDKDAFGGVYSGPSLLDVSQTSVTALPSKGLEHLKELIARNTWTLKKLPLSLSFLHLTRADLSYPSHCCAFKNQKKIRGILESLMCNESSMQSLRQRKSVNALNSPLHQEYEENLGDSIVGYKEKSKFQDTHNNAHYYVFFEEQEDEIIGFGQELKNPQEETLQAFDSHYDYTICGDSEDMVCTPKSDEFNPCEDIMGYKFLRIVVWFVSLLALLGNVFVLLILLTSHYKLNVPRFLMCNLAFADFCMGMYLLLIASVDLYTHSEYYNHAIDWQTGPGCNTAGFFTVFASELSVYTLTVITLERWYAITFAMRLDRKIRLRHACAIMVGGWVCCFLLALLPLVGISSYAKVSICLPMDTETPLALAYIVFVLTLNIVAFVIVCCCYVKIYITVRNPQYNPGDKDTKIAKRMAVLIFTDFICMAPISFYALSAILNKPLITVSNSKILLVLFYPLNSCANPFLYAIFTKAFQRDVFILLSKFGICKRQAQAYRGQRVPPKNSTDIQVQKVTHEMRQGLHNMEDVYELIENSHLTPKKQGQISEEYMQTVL
Method in brief: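 TSHR-HEK293 cells were plated and held 18 h at 37C/5% CO2, then given compound plus Ro20-1724 and stimulated with TSH at 1.5 ng/mL final. After 30 min at room temperature, cAMP was detected with cAMP-d2/anti-cAMP-cryptate (1 h) by fluorescence.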

[12] = qHTS assay to identify small molecule phospholipidosis (PLD) inducers (AID 1259344; active = well fitted curve in the direction sought with a large enough effect; an effect the other way counts as inactive or inconclusive)
Method in brief: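 HepG2 cells on collagen I, attached 4 h at 37 C, were co-treated with compound and LipidTOX Red dye for 24 h at 37 C, then fixed with paraformaldehyde plus Hoechst 33342 and imaged by high-content microscopy for phospholipid accumulation.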

[13] = biological target: Estrogen receptor beta (Homo sapiens) (UniProt Q92731); assay: qHTS assay to identify small molecule agonists of the estrogen receptor beta (ER-beta) signaling pathway (AID 1259377; active = well fitted activation curve with a large enough effect in the signal ratio in the repeat runs, not every such curve was filed as active; the % refers to the signal ratio)
Estrogen receptor beta (Homo sapiens), sequence (Q92731 whole entry, looked up): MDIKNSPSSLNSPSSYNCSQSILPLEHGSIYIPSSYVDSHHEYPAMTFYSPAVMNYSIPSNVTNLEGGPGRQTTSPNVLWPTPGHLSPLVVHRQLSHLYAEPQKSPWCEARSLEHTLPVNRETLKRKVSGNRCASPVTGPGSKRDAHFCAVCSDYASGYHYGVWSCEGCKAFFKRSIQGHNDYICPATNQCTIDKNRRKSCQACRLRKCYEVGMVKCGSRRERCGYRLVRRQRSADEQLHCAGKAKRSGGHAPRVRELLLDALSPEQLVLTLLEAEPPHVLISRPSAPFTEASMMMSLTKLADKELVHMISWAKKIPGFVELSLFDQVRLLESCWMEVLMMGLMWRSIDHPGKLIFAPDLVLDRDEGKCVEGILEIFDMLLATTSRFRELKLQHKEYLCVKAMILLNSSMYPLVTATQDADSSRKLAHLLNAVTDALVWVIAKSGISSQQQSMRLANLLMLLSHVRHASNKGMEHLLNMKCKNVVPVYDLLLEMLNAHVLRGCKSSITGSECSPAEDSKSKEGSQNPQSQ
Method in brief: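 Measured by fluorescence intensity from a B/G FRET beta-lactamase substrate (2 h, room temperature) in ER-beta-UAS-bla HEK293T cells treated with DMSO-dissolved compounds for 16 hr at 37C and 5% CO2.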

[14] = biological target: Estrogen receptor beta (Homo sapiens) (UniProt Q92731); assay: qHTS assay to identify small molecule antagonists of the estrogen receptor beta (ER-beta) signaling pathway (AID 1259378; active = well fitted inhibition curve with a large enough effect in the signal ratio in the repeat runs, not every such curve was filed as active; the % refers to the signal ratio; note: potency is the fitted concentration of half-maximal effect)
Method in brief: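 ER-beta-UAS-bla HEK293T (GripTite) cells in 2% charcoal-stripped FBS medium were preincubated 6 hr at 37C, dosed with compound, then stimulated with 1 nM E2 (final) for 16 hr; beta-lactamase reporter read by B/G FRET fluorescence after 2 hr substrate loading.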

[15] = qHTS assay to identify small molecule antagonists of the sonic hedgehog signaling (Shh) pathway (AID 1259369; calls by dose curve; note: nearly all actives have a fitted effect of over 45% in size)
Method in brief: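 NIH/3T3-derived Gli1-Luc reporter cells plated 4 h, dosed with compound, then stimulated with conditioned medium for 24 h at 37 C. Firefly luciferase luminescence read after 30 min with detection reagent at room temperature.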

[16] = qHTS assay to identify small molecule agonists of the estrogen receptor beta (ER-beta) signaling pathway - cell viability counter screen (AID 1259380); note: nearly all actives have a fitted effect of over 30% in size; note: potency is the fitted concentration of half-maximal effect
Method in brief: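 ER-beta-UAS-bla HEK293T cells in medium with 2% charcoal-stripped FBS, pre-incubated 6 hr, then treated 16 hr at 37C. Cytotoxicity read in the same wells by CellTiter-Glo luminescence after 30 min at room temperature.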

[17] = biological target: Androgen receptor (Homo sapiens) (UniProt P10275); assay: qHTS assay to identify small molecule antagonists of the androgen receptor (AR) signaling pathway using the MDA cell line in the presence of 0.5 nM R1881 (AID 1259243); note: nearly all actives have a fitted effect of over 50% in size
Androgen receptor (Homo sapiens), sequence (P10275 whole entry, looked up): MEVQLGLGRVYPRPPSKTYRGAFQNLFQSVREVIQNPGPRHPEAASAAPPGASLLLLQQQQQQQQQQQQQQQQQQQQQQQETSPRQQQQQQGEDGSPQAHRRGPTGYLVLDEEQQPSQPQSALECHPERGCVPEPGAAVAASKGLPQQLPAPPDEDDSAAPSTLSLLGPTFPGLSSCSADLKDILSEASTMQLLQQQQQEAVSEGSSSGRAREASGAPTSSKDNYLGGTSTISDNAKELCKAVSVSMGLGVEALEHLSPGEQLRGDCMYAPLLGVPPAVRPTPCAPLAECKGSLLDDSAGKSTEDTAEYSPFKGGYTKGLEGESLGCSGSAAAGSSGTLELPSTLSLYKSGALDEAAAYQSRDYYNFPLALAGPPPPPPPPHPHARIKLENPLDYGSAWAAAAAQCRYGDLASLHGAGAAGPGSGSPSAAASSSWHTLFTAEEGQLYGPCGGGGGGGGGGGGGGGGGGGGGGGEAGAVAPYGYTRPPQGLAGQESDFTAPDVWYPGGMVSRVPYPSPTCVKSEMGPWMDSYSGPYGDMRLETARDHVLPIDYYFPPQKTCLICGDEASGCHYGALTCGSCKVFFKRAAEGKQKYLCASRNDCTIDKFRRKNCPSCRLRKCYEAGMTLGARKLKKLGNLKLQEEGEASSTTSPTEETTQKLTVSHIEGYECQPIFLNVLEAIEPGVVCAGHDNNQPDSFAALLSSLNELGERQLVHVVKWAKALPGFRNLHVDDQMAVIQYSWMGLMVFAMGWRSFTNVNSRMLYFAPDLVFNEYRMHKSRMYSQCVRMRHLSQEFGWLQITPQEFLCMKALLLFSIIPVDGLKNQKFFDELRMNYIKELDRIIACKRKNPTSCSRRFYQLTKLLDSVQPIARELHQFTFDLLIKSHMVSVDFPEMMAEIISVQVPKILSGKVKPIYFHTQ
Method in brief: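 MDA-kb2 cells (MMTV-luciferase, responsive to AR and GR) at 3,000/well, rested 5 h at 37C, 0% CO2, then given compounds plus 0.5 nM R1881 (final) for 16 hr. Luciferase read with ONE-Glo after 30 min at room temperature.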

[18] = biological target: Estrogen receptor (Homo sapiens) (UniProt P03372); assay: qHTS assay to identify small molecule antagonists of the estrogen receptor alpha (ER-alpha) signaling pathway using the BG1 cell line in the presence of 0.1 nM 17-beta-estradiol (AID 1259244); note: nearly all actives have a fitted effect of over 50% in size
Estrogen receptor (Homo sapiens), sequence (P03372 whole entry, looked up): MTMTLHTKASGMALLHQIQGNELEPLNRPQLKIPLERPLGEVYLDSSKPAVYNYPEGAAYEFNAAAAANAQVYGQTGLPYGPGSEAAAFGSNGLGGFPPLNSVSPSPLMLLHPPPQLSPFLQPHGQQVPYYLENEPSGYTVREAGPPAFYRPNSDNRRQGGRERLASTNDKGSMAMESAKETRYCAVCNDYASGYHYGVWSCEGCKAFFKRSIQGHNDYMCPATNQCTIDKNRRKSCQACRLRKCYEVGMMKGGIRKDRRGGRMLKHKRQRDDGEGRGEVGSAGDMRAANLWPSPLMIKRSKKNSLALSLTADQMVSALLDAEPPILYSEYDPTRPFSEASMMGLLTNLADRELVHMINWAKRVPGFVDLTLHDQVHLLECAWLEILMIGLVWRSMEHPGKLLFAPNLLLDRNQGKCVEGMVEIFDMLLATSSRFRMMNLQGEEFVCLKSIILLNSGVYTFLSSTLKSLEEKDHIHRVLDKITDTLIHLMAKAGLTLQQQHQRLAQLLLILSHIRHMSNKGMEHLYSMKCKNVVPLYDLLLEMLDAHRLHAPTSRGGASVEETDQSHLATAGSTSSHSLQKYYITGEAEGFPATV
Method in brief: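 VM7Luc4E2 cells (endogenous full-length ER-alpha, 4×ERE-luciferase), kept 5 days in phenol red-free, charcoal-stripped FBS medium; 4,000 cells/well. Compounds added with 0.1 nM (final) 17beta-estradiol, 22 hr at 37C; luminescence read with ONE-Glo after 30 min.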

[19] = biological target: Androgen receptor (Homo sapiens) (UniProt P10275); assay: qHTS assay to identify small molecule agonists of the androgen receptor (AR) signaling pathway in the presence of an antagonist (AID 1259381; calls by dose curve; note: nearly all actives have a fitted effect of over 15% in size)
Method in brief: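 MDA-kb2 cells carrying MMTV-luciferase (AR/GR responsive), 3,000 cells/well, co-treated with 3.0 uM nilutamide final. Compounds at 15 concentrations, 16 hr at 37C without CO2. Luciferase luminescence read after 30 min with ONE-Glo.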

[20] = biological target: Estrogen receptor (Homo sapiens) (UniProt P03372); assay: qHTS assay to identify small molecule agonists of the estrogen receptor alpha (ER-alpha) signaling pathway in the presence of an antagonist (AID 1259383; calls by dose curve; note: top concentration of the series differs between compounds; nearly all actives have a fitted effect of over 15% in size)
Method in brief: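 VM7Luc4E2 cells express endogenous full-length ER-alpha with an ERE-luciferase reporter and were hormone-deprived for 5 days. Compounds at 15 concentrations were added with 10.0nM ICI-182,780 for 22hr at 37C. Luminescence was read with ONE-Glo.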

Compound	outcome [1]	outcome [2]	Potency [3]	outcome [4]	Potency [5]	Potency [6]	outcome [7]	Potency [8]	Potency [9]	Potency [10]	Potency [11]	outcome [12]	outcome [13]	Potency [14]	Potency [15]	Potency [16]	Potency [17]	Potency [18]	Potency [19]	Potency [20]
CC1CCC(=O)O1 (stereo not given)	inactive	inactive	inactive	inactive	inactive	inactive	inactive	inactive	inactive	inactive	inactive	–	–	–	–	–	–	–	–	–
OC(c1ccccc1)(c1ccccc1)C1CCNCC1	inactive	inactive	inactive	inactive	–	–	inactive	inactive	–	inactive	–	inactive	inactive	inactive	–	–	–	–	–	–
CNC(=O)O/N=C(\C)SC	inactive	inactive	inactive	inactive	inactive	inactive	inactive	inactive	inactive	inactive	–	–	inactive	inactive	–	–	–	–	–	–
CC(C)COP(=O)(OCC(C)C)OCC(C)C	inactive	inactive	inactive	inactive	inactive	inactive	–	inactive	inactive	inactive	–	–	inactive	inactive	inactive	inactive	–	–	–	–
C[C@]1(O)CC[C@H]2[C@@H]3CCC4=CC(=O)CC[C@]4(C)[C@@]3(F)[C@@H](O)C[C@@]21C	inactive	inactive	inactive	inactive	inactive	inactive	inactive	inactive	inactive	inactive	inactive	–	–	–	–	–	–	–	–	–
COC(=O)c1ccccc1S(=O)(=O)NC(=O)Nc1nc(C)cc(C)n1	inactive	inactive	inactive	inactive	–	inactive	inactive	inactive	inactive	inactive	inactive	–	inactive	inactive	inactive	inactive	–	–	–	–
COc1cccc(C(=O)NN(C(=O)c2cc(C)cc(C)c2)C(C)(C)C)c1C	inactive	inactive	inactive	inactive	13.7 µM (active)	–	–	inactive	inactive	inactive	inactive	–	inactive	inactive	–	inactive	–	–	–	–
O=[N+]([O-])c1cccc(O)c1	inactive	inactive	inactive	inactive	inactive	inactive	inactive	inactive	inactive	inactive	inactive	–	–	–	–	inactive	–	–	–	–
CCOC(=O)C1(c2ccccc2)CCN(CCc2ccc(N)cc2)CC1	inactive	–	inactive	inactive	inactive	inactive	inactive	inactive	inactive	inactive	inactive	–	–	inactive	inactive	–	inactive	inactive	inactive	–
COCC(=O)N(c1c(C)cccc1C)N1CCOC1=O	inactive	inactive	inactive	inactive	inactive	inactive	inactive	inactive	inactive	–	–	–	–	–	–	–	–	–	–	–
CN1C[C@@H](NS(=O)(=O)N(C)C)C[C@@H]2c3cccc4c3c(cn4C)C[C@H]21	inactive	inactive	inactive	inactive	–	inactive	inactive	inactive	inactive	inactive	inactive	inactive	inactive	inactive	inactive	–	–	–	–	–
CCOC(=O)NC(=S)Nc1ccccc1NC(=S)NC(=O)OCC	inactive	inactive	–	inactive	inactive	inactive	inactive	inactive	inactive	–	–	–	inactive	inactive	inactive	inactive	–	–	–	–
CC(C1CC1)C(O)(Cn1cncn1)c1ccc(Cl)cc1 (stereo not given)	inactive	inactive	inactive	inactive	inactive	inactive	inactive	inactive	inactive	inactive	inactive	–	–	inactive	–	inactive	–	–	–	–
CC(C=O)Cc1ccc2c(c1)OCO2 (stereo not given)	inactive	inactive	inactive	inactive	inactive	inactive	–	inactive	inactive	inactive	inactive	–	inactive	inactive	inactive	–	–	–	–	–
Fc1ccc(C2(Cn3cncn3)OC2c2ccccc2Cl)cc1 (stereo not given)	inactive	inactive	inactive	inactive	inactive	inactive	inactive	inactive	–	inactive	–	–	inactive	30.6 µM (active)	–	17.2 µM (active)	–	–	–	inactive
CNC(=O)Oc1cccc(C(C)C)c1	inactive	inactive	inactive	inactive	inactive	inactive	inactive	inactive	inactive	inactive	inactive	–	–	–	–	inactive	–	–	–	–
COC(=O)C(C)Oc1ccc(Oc2ccc(Cl)cc2Cl)cc1 (stereo not given)	inactive	inactive	inactive	inactive	–	inactive	inactive	inactive	inactive	inactive	inactive	–	inactive	inactive	inactive	inactive	–	–	–	–
O=C(CCCN1CCC(n2c(=O)[nH]c3ccccc32)CC1)c1ccc(F)cc1	inactive	inactive	inactive	inactive	inactive	inactive	inactive	–	inactive	inactive	–	inactive	–	–	–	–	–	–	inactive	inactive
CCCCC(=O)Cl	inactive	inactive	inactive	inactive	inactive	inactive	–	inactive	inactive	inactive	inactive	–	–	inactive	inactive	inactive	–	–	–	–
CNC(=O)Oc1ccccc1C1OCCO1	inactive	–	inactive	inactive	inactive	inactive	inactive	inactive	inactive	–	–	–	–	inactive	inactive	inactive	inactive	inactive	inactive	inactive
CC1=NNC(=O)N(/N=C/c2cccnc2)C1	inactive	inactive	inactive	inactive	–	inactive	–	inactive	inactive	inactive	–	–	–	inactive	inactive	–	–	–	–	–
